Laboratory results: the supplement of paper PMC9177965

What follows are molecules tested on HT29 sg-Ctrl (RNF43 wildtype) (assay: cell viability activity relative to DMSO (negative = inhibition); higher = more viable cells (less growth inhibition)). Settings: 5 µM; 96 h.
Description: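 Broad Repurposing Library primary screen at a single dose of 5 uM. HT29 sg-Ctrl and HT29 RNF43 G659fs CRISPR-edited isogenic cells were seeded at 2500 cells/well in 384-well plates in duplicate and treated for 96 h. Viability was read by CellTiter-Glo and reported as % activity relative to DMSO, with MG132 as the positive control (negative = growth inhibition).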

Compared with `C[C@H]1O[C@@H](O[C@H]2[C@@H](O)C[C@H](O[C@H]3[C@@H](O)C[C@H](O[C@H]4CC[C@@]5(C)[C@H](CC[C@@H]6[C@@H]5C[C@@H](O)[C@]5(C)[C@@H](C7=CC(=O)OC7)CC[C@]65O)C4)O[C@@H]3C)O[C@@H]2C)C[C@H](O)[C@@H]1O`, `COC(=O)[C@]12CCC(C)(C)C[C@H]1[C@H]1C(=O)C=C3[C@@]4(C)C=C(C#N)C(=O)C(C)(C)[C@@H]4CC[C@@]3(C)[C@]1(C)CC2` is lower in cell viability activity: -90.8% for the first, -93.4% for the second.

First: COc1cc(/C=C/c2ccc(OC)cc2OC)cc(OC)c1
Second: COc1cc(OC)c(/C=C/S(=O)(=O)Cc2ccc(OC)c(OP(=O)(O)O)c2)c(OC)c1
The cell viability activity of the first is lower: -75.7% for the first, -12.1% for the second.

Compared with `CCS(=O)(=O)c1cccc(-c2cc(C(=O)NC3CCN(C)CC3)c(C)c3[nH]c4ncc(C)cc4c23)c1`, `CCN1CCN(c2ccc(C(C)(C)NC(=O)c3cc4[nH]c5ccccc5c(=O)c4cc3F)cn2)CC1` is higher in cell viability activity: -85.9% for the first, -42.7% for the second.

First: CCCCCCCCCCCCCCC[C@@H](O)[C@@H](N)CO
Second: CC(=O)N(O)CCCCCNC(=O)CCC(=O)N(O)CCCCCNC(=O)CCC(=O)N(O)CCCCCN
The cell viability activity of the first is higher: -43.8% for the first, -45% for the second.

Going from `Nc1ncn([C@@H]2O[C@H](CO)[C@@H](O)[C@H]2O)c(=O)n1` to `OC[C@H]1O[C@@H](Oc2cc(O)cc(/C=C/c3ccc(O)cc3)c2)[C@H](O)[C@@H](O)[C@@H]1O`, the cell viability activity falls from -7.11% to -36%.

First: CC(C)(C)c1[nH]cnc1/C=c1\[nH]c(=O)/c(=C/c2ccccc2)[nH]c1=O
Second: COc1c/c(=C2\C=c3ccccc3=N2)[nH]/c1=C\c1[nH]c(C)cc1C
The cell viability activity of the first is higher: -54% for the first, -88.7% for the second.

First: CN1CC[C@@H](c2c(O)cc(O)c3c(=O)cc(-c4ccccc4Cl)oc23)[C@@H]1CO
Second: CC(C)c1cc(-c2n[nH]c(=O)n2-c2ccc3c(ccn3C)c2)c(O)cc1O
The cell viability activity of the first is lower: -82.7% for the first, -81.7% for the second.

First: COc1cc(N2CCC(N3CCN(C)CC3)CC2)ccc1Nc1ncc(Cl)c(Nc2ccccc2S(=O)(=O)C(C)C)n1
Second: C=CC(=O)Nc1cc2c(Nc3ccc(F)c(Cl)c3)ncnc2cc1C#CC(C)(C)N1CCN(C)CC1
The cell viability activity of the first is higher: -66.5% for the first, -86.1% for the second.

First: O=C1NCCN1CCN1CCC(c2cn(-c3ccc(F)cc3)c3ccc(Cl)cc23)CC1
Second: Fc1ccc(-n2cc(CCCCN3CCC4(CC3)OCc3ccccc34)c3ccccc32)cc1
The cell viability activity of the first is lower: -83.7% for the first, -62.5% for the second.

Going from `CC(C)c1cc(C(C)C)c(-c2csc(N(CCN(C)C)Cc3cccnc3)n2)c(C(C)C)c1` to `COCC[n+]1c2c(n(Cc3cnccn3)c1C)C(=O)c1ccccc1C2=O`, the cell viability activity falls from -63.4% to -95.6%.

First: CC(C=CC(=O)NO)=CC(C)C(=O)c1ccc(N(C)C)cc1 (stereo not drawn)
Second: CC(C)[C@H](C(=O)Nc1ccc(C(=O)NO)cc1)c1ccccc1
The cell viability activity of the first is lower: -94.9% for the first, -89.9% for the second.

First: CNCc1ccc(-c2cc(-c3nc(-c4ccc(S(=O)(=O)C(C)C)cc4)cnc3N)on2)cc1
Second: Cc1noc2c1-c1ccccc1C(c1ccc(Cl)cc1)=N[C@H]2CC(N)=O
The cell viability activity of the first is lower: -74.5% for the first, -57.7% for the second.

First: NC(=NC1C2CC3CC(C2)CC1C3)Nc1ccc(I)cc1 (stereo not drawn)
Second: CCNC(=O)Nc1ccc(-c2nc3c(c(N4CCOC[C@@H]4C)n2)CCN(C2COC2)C3)cc1
The cell viability activity of the first is lower: -69.8% for the first, -22% for the second.

First: Cn1ccc2cc(NC(=O)Nc3cccnc3)ccc21
Second: C=CC(=O)Nc1cccc(Nc2nc(Nc3ccc(OCCOC)cc3)ncc2F)c1
The cell viability activity of the first is lower: -52% for the first, -44.1% for the second.

Going from `O=c1cc(N2CCOCC2)oc2c(-c3cccc4c3sc3ccccc34)cccc12` to `O=C(c1cn(Cc2cncn2Cc2ccc(Br)cc2)cc1-c1cccc2ccccc12)N1CCOCC1`, the cell viability activity rises from -57.1% to -38.5%.

Compared with `NC(=S)N/N=C/c1ncccc1N`, `NS(=O)(=O)C#Cc1ccccc1` is lower in cell viability activity: -69.1% for the first, -72.2% for the second.

Compared with `Fc1cc(-c2cccc3ncc(-c4cnn(C5CCNCC5)c4)nc23)cc(F)c1CN1CCOCC1`, `CC(C)(O)C(=O)N1CCN(c2ccc(C(F)(F)F)c(C3=C(c4c[nH]c5ccccc45)C(=O)NC3=O)c2)CC1` is higher in cell viability activity: -92.4% for the first, -32.7% for the second.

Compared with `COC(=O)C1=C(C#N)NC(C)=C(C(=O)OC(C)C)C1c1cccc([N+](=O)[O-])c1` (stereo not drawn), `COCCOC(=O)C1=C(C)NC(C)=C(C(=O)OC/C=C/c2ccccc2)C1c1cccc([N+](=O)[O-])c1` (stereo not drawn) is higher in cell viability activity: -65.8% for the first, -50.7% for the second.

First: CC[C@@]1(O)C(=O)OCc2c1cc1n(c2=O)Cc2cc3c([N+](=O)[O-])cccc3nc2-1
Second: O=C(Nc1cc(C(F)(F)F)cc(C(F)(F)F)c1)c1cc(Cl)ccc1O
The cell viability activity of the first is lower: -95.5% for the first, -90.9% for the second.
